# Source: PubChem BioAssay (Tox21)
# Results filed as inconclusive are left out. Where a call stands in place of a potency, no number is given. The source made the active and inactive calls. Unless noted, the call rests on the fitted dose curve; in most records, active means well fitted curve in the direction sought with a large enough effect in the repeat runs; inconclusive means weak or mixed curves; inactive means no such curve, though single readings can be large; an effect the other way counts as inactive or inconclusive.
# Legend:
# [1] = A CellTox Green Cytotoxicity Assay to monitor cytotoxicity in HepG2 cells - 32 hour (AID 1224883); further: nearly all actives have a fitted effect of over 50% in size; further: potency means the concentration at half of the fitted maximal effect
# Procedure, shortened: (§1)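 Real-time, homogeneous cytotoxicity readout: dead-cell DNA staining by CellTox Green in HepG2 monolayers, fluorescence measured at timed intervals up to 40 h of continuous compound exposure.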
# [2] = A CellTox Green Cytotoxicity Assay to monitor cytotoxicity in HEK293 cells - 8 hour (AID 1224884); further: nearly all actives have a fitted effect of over 35% in size
# Procedure, shortened: (§2)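 Cytotoxicity was tracked continuously in HEK293 cells by a DNA-binding dye excluded from viable cells. Compounds were transferred in DMSO 5 h after seeding; fluorescence was recorded at intervals up to 40 h.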
# [3] = qHTS RealTime-Glo MT Cell Viability Assay in HepG2 cells - 16 hour (AID 1224885); further: nearly all actives have a fitted effect of over 50% in size; further: potency means the concentration at half of the fitted maximal effect
# Procedure, shortened: (§3)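 Cells + NanoLuc/prosubstrate dispensed (600 cells/well) → 5 h at 37 C/5% CO2 → compounds in DMSO transferred → 40 h incubation at 37 C, luminescence read at 0, 8, 16, 24, 32, 40 h.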
# [4] = qHTS RealTime-Glo MT Cell Viability Assay in HEK293 cells - 24 hour (AID 1224886); further: nearly all actives have a fitted effect of over 50% in size; further: potency means the concentration at half of the fitted maximal effect
# Procedure, shortened: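 Tox21 10K qHTS, HEK293, 600 cells/well, RealTime-Glo reagent co-dispensed with cells; 5 h preincubation, compound by pintool, 37 C, luminescence at 0–40 h.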
# [5] = A CellTox Green Cytotoxicity Assay to monitor cytotoxicity in HEK293 cells - 16 hour (AID 1224888); further: nearly all actives have a fitted effect of over 35% in size
# Procedure, shortened: as §2
# [6] = qHTS RealTime-Glo MT Cell Viability Assay in HepG2 cells - 0 hour (AID 1224889); further: nearly all actives have a fitted effect of over 50% in size; further: potency means the concentration at half of the fitted maximal effect
# Procedure, shortened: as §3
# [7] = A CellTox Green Cytotoxicity Assay to monitor cytotoxicity in HepG2 cells - 8 hour (AID 1224890); further: nearly all actives have a fitted effect of over 45% in size; further: potency means the concentration at half of the fitted maximal effect
# Procedure, shortened: as §1
# [8] = qHTS assay to identify small molecule antagonists of the estrogen receptor alpha (ER-alpha) signaling pathway using the BG1 cell line in the presence of 0.1 nM 17-beta-estradiol - cell viability counter screen (AID 1259241); further: nearly all actives have a fitted effect of over 40% in size; further: potency means the concentration at half of the fitted maximal effect
# Procedure, shortened: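 Cytotoxicity counter-screen: live-cell protease activity measured by fluorescence (30 min reagent step) in the same wells. Cells were VM7Luc4E2 with endogenous ER-alpha and ERE-driven luciferase, treated 22 hr at 37C alongside 0.1 nM 17beta-estradiol final.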
# [9] = qHTS assay to identify small molecule antagonists of the androgen receptor (AR) signaling pathway using the MDA cell line in the presence of 0.5 nM R1881 - cell viability counter screen (AID 1259242); further: nearly all actives have a fitted effect of over 45% in size; further: potency means the concentration at half of the fitted maximal effect
# Procedure, shortened: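 Cytotoxicity toward MDA-kb2 cells is measured by CellTiter-Fluor live-cell protease fluorescence after 16 hr compound exposure at 37C in the presence of 0.5 nM R1881 stimulator.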
# [10] = qHTS assay to identify small molecule HDAC inhibitors - cell viability counter screen (AID 1259365)
# Procedure, shortened: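 CellTiter-Glo luminescence (30 min, room temperature) reported viability after a 2 h compound exposure at 37 C. Cells: wild-type HCT-116, 1,500 per well, seeded the night before.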
# [11] = qHTS assay to identify small molecule agonists of the sonic hedgehog signaling (Shh) pathway - cell viability counter screen (AID 1259366); further: nearly all actives have a fitted effect of over 50% in size; further: potency means the concentration at half of the fitted maximal effect
# Procedure, shortened: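 Cytotoxicity counter screen: CellTiter-Fluor reagent added after 23 h compound exposure, then 1 h at 37C and fluorescence read. Cells were 3T3 Gli1-Luc, seeded 2,000 per well and dosed 4 h post-plating.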
# [12] = qHTS assay to identify small molecule antagonists of the sonic hedgehog signaling (Shh) pathway - cell viability counter screen (AID 1259367); further: nearly all actives have a fitted effect of over 55% in size; further: potency means the concentration at half of the fitted maximal effect
# Procedure, shortened: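 Cells: 3T3 Gli1-Luc, 2,000/well, 4 hr pre-incubation. Compounds in DMSO, then conditioned medium. Incubation 24 hr, 37C, 5% CO2. CellTiter-Fluor at 23 hr, 1 hr, fluorescence.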
# [13] = qHTS assay to identify small molecule agonists of the sonic hedgehog signaling (Shh) pathway (AID 1259368; calls by dose curve;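 further: NIH/3T3-derived 3T3Gli1-Luc cells carrying a stable Gli1-driven firefly luciferase reporter; series mostly up to about 92 µM; nearly all actives have a fitted effect of over 15% in size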)
# Procedure, shortened: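 Steps: seed 3T3 Gli1-Luc cells, incubate 4 hr at 37 C, pin-transfer compounds in DMSO alongside a positive control, incubate 24 hr, add luciferase detection reagent, wait 30 min at room temperature, read luminescence.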
# [14] = qHTS assay to identify small molecule antagonists of the sonic hedgehog signaling (Shh) pathway (AID 1259369; calls by dose curve; further: nearly all actives have a fitted effect of over 45% in size; further: potency means the concentration at half of the fitted maximal effect)
# Procedure, shortened: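 Inhibition of Shh signalling is measured as reduced Gli1-response-element firefly luciferase output in an NIH/3T3-derived stable reporter clone stimulated with conditioned medium for 24hr.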
# [15] = biological target: Estrogen receptor beta (Homo sapiens) (UniProt Q92731); test: qHTS assay to identify small molecule agonists of the estrogen receptor beta (ER-beta) signaling pathway (AID 1259377; active means well fitted activation curve with a large enough effect in the signal ratio in the repeat runs, not every such curve was filed as active; the % refers to the signal ratio)
# Sequence of Estrogen receptor beta (Homo sapiens) (Q92731 whole entry, looked up): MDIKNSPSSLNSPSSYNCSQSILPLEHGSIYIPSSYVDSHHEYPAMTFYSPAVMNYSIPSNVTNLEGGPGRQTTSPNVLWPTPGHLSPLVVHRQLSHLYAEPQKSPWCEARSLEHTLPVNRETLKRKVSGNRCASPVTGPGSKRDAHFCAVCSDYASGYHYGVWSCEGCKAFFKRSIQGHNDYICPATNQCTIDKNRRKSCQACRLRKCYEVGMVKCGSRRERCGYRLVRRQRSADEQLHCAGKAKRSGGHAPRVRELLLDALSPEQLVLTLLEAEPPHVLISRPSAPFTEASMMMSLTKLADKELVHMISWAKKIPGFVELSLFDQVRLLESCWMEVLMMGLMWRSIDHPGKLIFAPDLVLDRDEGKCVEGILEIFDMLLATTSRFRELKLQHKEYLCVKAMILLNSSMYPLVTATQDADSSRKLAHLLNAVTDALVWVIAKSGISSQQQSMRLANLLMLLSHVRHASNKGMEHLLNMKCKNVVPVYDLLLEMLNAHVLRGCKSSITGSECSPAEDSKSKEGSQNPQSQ
# Procedure, shortened: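 Ratiometric beta-lactamase FRET read-out came after 2 h substrate loading at room temperature. It followed 16 h compound treatment at 37C of GripTite HEK293T cells carrying a UAS-bla reporter, plated in 2% charcoal-stripped FBS medium.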
# [16] = qHTS assay to identify small molecule HDAC inhibitors (AID 1259364); further: nearly all actives have a fitted effect of over 45% in size; further: potency means the concentration at half of the fitted maximal effect
# Procedure, shortened: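 Homogeneous cell-based luminescent assay of endogenous class I/II HDAC activity; HCT-116 cells, 2 h compound exposure, 30 min HDAC-Glo development at RT.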
# [17] = qHTS RealTime-Glo MT Cell Viability Assay in HEK293 cells - 8 hour (AID 1224887); further: nearly all actives have a fitted effect of over 50% in size; further: potency means the concentration at half of the fitted maximal effect
# Procedure, shortened: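 Nonlytic bioluminescent viability monitoring. HEK293 at 600 cells/well with reagent; 5 h settle; compound transfer by pintool; plates held at 37 C and read at set time points.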
# [18] = biological target: Estrogen receptor (Homo sapiens) (UniProt P03372); test: qHTS assay to identify small molecule antagonists of the estrogen receptor alpha (ER-alpha) signaling pathway using the BG1 cell line in the presence of 0.1 nM 17-beta-estradiol (AID 1259244); further: nearly all actives have a fitted effect of over 50% in size; further: potency means the concentration at half of the fitted maximal effect
# Sequence of Estrogen receptor (Homo sapiens) (P03372 whole entry, looked up): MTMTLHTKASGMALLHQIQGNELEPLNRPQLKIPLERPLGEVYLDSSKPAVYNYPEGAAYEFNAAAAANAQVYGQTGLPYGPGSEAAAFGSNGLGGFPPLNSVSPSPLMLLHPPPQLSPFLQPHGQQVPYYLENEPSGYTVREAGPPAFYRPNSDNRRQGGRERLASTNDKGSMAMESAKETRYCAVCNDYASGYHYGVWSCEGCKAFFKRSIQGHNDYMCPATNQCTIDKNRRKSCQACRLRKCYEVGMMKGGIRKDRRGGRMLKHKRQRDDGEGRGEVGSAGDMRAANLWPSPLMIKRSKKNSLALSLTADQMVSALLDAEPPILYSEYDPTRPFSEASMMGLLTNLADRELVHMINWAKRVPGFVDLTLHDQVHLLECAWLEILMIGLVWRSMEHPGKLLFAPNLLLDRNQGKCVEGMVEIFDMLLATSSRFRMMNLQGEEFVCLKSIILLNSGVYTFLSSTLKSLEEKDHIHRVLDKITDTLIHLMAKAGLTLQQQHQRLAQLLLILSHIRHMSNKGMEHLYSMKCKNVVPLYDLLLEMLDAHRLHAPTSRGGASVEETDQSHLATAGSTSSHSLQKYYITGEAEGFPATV
# Procedure, shortened: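 After 5 days in hormone-depleted medium (charcoal-stripped serum, no phenol red), VM7Luc4E2 cells were seeded, incubated 24 h, then co-treated with compound and 0.1 nM (final) estradiol for 22 h before luminescence detection.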
# [19] = biological target: Androgen receptor (Homo sapiens) (UniProt P10275); test: qHTS assay to identify small molecule antagonists of the androgen receptor (AR) signaling pathway using the MDA cell line in the presence of 0.5 nM R1881 (AID 1259243)
# Sequence of Androgen receptor (Homo sapiens) (P10275 whole entry, looked up): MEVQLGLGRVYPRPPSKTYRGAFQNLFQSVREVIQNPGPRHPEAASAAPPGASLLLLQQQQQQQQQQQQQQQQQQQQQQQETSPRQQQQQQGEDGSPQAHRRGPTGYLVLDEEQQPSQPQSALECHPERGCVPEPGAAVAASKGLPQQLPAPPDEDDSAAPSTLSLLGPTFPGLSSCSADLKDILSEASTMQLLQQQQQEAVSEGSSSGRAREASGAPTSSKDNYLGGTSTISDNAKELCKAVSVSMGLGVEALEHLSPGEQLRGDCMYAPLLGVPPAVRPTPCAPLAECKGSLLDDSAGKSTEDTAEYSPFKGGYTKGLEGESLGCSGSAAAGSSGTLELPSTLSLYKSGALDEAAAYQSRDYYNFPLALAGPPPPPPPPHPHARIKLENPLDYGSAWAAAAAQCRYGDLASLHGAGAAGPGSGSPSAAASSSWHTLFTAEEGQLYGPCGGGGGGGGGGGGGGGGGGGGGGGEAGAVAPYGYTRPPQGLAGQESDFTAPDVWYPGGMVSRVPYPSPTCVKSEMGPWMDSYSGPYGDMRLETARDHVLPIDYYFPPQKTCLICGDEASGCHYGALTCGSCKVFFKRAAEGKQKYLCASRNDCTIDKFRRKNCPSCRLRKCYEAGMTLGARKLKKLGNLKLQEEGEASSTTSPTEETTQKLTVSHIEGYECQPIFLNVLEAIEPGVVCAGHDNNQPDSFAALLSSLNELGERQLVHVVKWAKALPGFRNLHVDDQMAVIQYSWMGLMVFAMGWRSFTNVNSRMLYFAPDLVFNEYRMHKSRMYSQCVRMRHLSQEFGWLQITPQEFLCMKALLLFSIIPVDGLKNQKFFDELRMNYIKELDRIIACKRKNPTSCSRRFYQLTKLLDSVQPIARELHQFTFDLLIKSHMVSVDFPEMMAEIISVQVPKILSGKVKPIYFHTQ
# Procedure, shortened: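 Steps: seed MDA-kb2 cells, incubate 5 hr at 37C; pin-transfer compounds in DMSO; add R1881 to 0.5 nM final; incubate 16 hr; add ONE-Glo, wait 30 min at room temperature; read luminescence.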
SMILES,Potency [1],Potency [2],Potency [3],Potency [4],Potency [5],Potency [6],Potency [7],Potency [8],Potency [9],Potency [10],Potency [11],Potency [12],Potency [13],Potency [14],Potency [15],Potency [16],Potency [17],Potency [18],Potency [19]
OC(Cc1ccccc1Cl)(Cn1cncn1)C1(Cl)CC1 (stereo not drawn),inactive,inactive,inactive,54.9 µM (active),inactive,24.5 µM (active),inactive,inactive,inactive,inactive,inactive,inactive,inactive,12.2 µM (active),inactive,,,,
Oc1c(Br)c(Br)c(Br)c(Br)c1Br,inactive,inactive,inactive,,inactive,inactive,inactive,inactive,,inactive,inactive,inactive,inactive,19.4 µM (active),,inactive,,,
O=C/C(Cl)=C(/Cl)C(=O)O,54.9 µM (active),inactive,inactive,,inactive,inactive,inactive,inactive,inactive,inactive,,,,38.6 µM (active),inactive,,inactive,inactive,
O=c1c(C2CC(c3ccc(-c4ccc(Br)cc4)cc3)Cc3ccccc32)c(O)sc2ccccc12 (stereo not drawn),inactive,inactive,,inactive,inactive,6.74 µM (active),inactive,inactive,inactive,inactive,inactive,inactive,,,inactive,inactive,inactive,13.3 µM (active),
ClC(Cl)=C(c1ccc(Cl)cc1)c1ccc(Cl)cc1,inactive,inactive,inactive,,inactive,inactive,inactive,inactive,inactive,inactive,inactive,inactive,inactive,inactive,,inactive,,inactive,
CC(=O)C(Cl)(Cl)Cl,inactive,inactive,inactive,,inactive,,inactive,20.9 µM (active),14.8 µM (active),inactive,20.9 µM (active),16.6 µM (active),,5.9 µM (active),,inactive,,11.8 µM (active),9.35 µM (active)
O=C(O)c1cc[c]([Hg][Cl])cc1,21.9 µM (active),inactive,30.9 µM (active),,,inactive,38.9 µM (active),,,inactive,27.3 µM (active),43.3 µM (active),inactive,1.72 µM (active),,30.6 µM (active),34.7 µM (active),inactive,
